INHIBITION data for 54 molecules are collected here from ChEMBL document CHEMBL4513216, “Probing the Open Global Health Chemical Diversity Library for Multistage-Active Starting Points for Next-Generation Antimalarials” (ACS Infect Dis, 2020).

About 8,600 (12%) of roughly 69,000 compounds showed an effect of 50% or more. The list comes from a sample in which strong results are over-represented; it also holds similar structures and randomly drawn compounds.

This test has as its system Plasmodium berghei. Briefly: Screen against P. berghei liver stage (PbLuc), transformed with Luciferase, at 10uM. In kind it is functional, HepG2. To be noted: tested at 10 uM.
Regarding `O=C1NCC2(CCN(C(=O)c3ccc4c(c3)CCCO4)CC2)O1`, the INHIBITION is listed as 70.4%.
In the case of `CC(C)c1cc(NC2CCN(C(=O)N3CCCC3)CC2)ncn1` it was 74.7%; in that of `Cn1nc(Br)c2c(NCCSCCCO)ncnc21`, 23.1%.
In the case of `c1ccc2nc(N3CCOC(Cn4cccn4)C3)cnc2c1` (centres undefined) it was -34%; in that of `COCCNC(=O)CN1CCC(N2CCN(C)C2=O)CC1`, 48.2%.
Take `CC(=O)N1CCC(c2cncc(N3CCOCC3)n2)CC1`: the INHIBITION is on record as 41.5%.
Under `CC(C)C[C@@H](N)C(=O)N(C)Cc1csc(C(C)C)n1` stands -40.5%; under `CC(C)CNS(=O)(=O)c1ccc(C(=O)N(C)CCc2cn[nH]c2)cc1`, -12.4%.
Under `Cc1cccc(CN2CCOCC3(CCN(C4CCOCC4)C3)C2)n1` (centres undefined) stands -34.9%; under `O=C(O)CNc1cc(-c2cc(C(=O)NC3CC3)ccn2)c2cc[nH]c2n1`, -21.1%.
With `COc1ccnc(N2CCCN(Cc3ncc(C(C)C)o3)CC2)n1`, the INHIBITION is listed as 9.76%.
As for `CCN(CC)S(=O)(=O)c1cc(NC(=O)CCc2cscn2)ccc1C`, the INHIBITION is 28.9%.
In the case of `CNC(=O)CN1CC[C@H]2CN(C(=O)c3cccn3C)C[C@H]2C1`, the INHIBITION is given as 9.51%.
On to `CC(C)N1CCC(CC(=O)N(C)CC(=O)c2ccc(O)cc2)CC1`, for which the INHIBITION stood at 1.98%.
For the molecule `CCC[C@H]1CN(S(=O)(=O)N(C)Cc2ccccc2)C[C@@H]1N`, the INHIBITION amounted to 77.5%.
In the case of `O=C(C1CC1)N1CC2(CCNCC2)c2cc(F)ccc21` it was -12.2%; in that of `Cc1csc(CNC(=O)N2CCCC(c3nncn3C)C2)n1` (centres undefined), -23.9%.
Under `CC(C)c1nncn1CCNC(=O)c1c(O)cc(F)cc1F` stands 8.86%; under `Cc1ccc(S(=O)(=O)NCCNC(=O)c2cncnc2C)cc1`, 78.1%.
In the case of `CCOCCCNC(=O)c1cc(OC)c2ccoc2c1` it was 6.11%; in that of `CCCc1noc(CN2CCN(c3nccs3)CC2)n1`, -4.16%.
With `COCC[C@]1(O)CCN(Cc2ccccn2)C[C@H]1C`, the INHIBITION turned out to be 18.4%.
In the case of `O=C(NCc1cccnc1)N1CCc2ncnc(NC3CC3)c2CC1` it was 4.98%; in that of `CN1CCC(NC(=O)Nc2cnn(-c3ccccc3Cl)c2)CC1`, -10.1%.
In the case of `O=S(=O)(Cc1ccccc1F)NCCN1CCOCC1` it was -11.9%.
In the case of `Cc1nn(C)cc1C1=NS(=O)(=O)N(C)C(C(=O)Nc2ccc(Cl)cc2)=C1`, the INHIBITION amounted to 77.7%.
In the case of `COCCN1C(=O)CCC12CCN(c1ncc(F)cn1)CC2` it was 14.1%.
Under `Cc1ccc2c(n1)N(CCn1cccn1)CCN(C(=O)NC(C)C)C2` stands -32%; under `CCc1nc2n(n1)CC(NCC(=O)Nc1cc(C(C)(C)C)no1)CC2` (centres undefined), -13.5%.
In the case of `CCC(C)N(Cc1cc(C)n[nH]1)Cc1ccccc1Cl` (centres undefined) it was 79%; in that of `Cc1ccccc1C(=O)NC[C@@H]1CCN(C(=O)c2cscn2)C[C@H]1O`, 63.8%.
Regarding `c1ccc(CCN2CCCC2c2cncc(Nc3nncs3)n2)cc1` (centres undefined), the INHIBITION was 11.8%.
Under `CCc1nnc(CN2CCN(C(C)=O)CC2)o1` stands 9.65%.
Regarding `CN1CC(=O)N(c2ccsc2)CC12CCN(S(C)(=O)=O)C2` (centres undefined), the INHIBITION was -12.2%.
In the case of `COc1ccc2c(=O)n(CC3CC3)ccc2c1OC` it was 6.28%; in that of `COc1ccccc1-c1cc(C(=O)N2CCCC2)c2cnn(C)c2n1`, 44.1%.
In the case of `CCC(NC(=O)c1nn(C)cc1C(=O)O)c1ccccc1` (centres undefined) it was 15.9%; in that of `COc1c(Cl)cccc1NCc1csc(NC(C)=O)n1`, 89.4%.
In the case of `COc1ccc(S(=O)(=O)NCCCc2nnc3nc(C)cc(C)n23)cc1` it was 74.6%.
Take `O=C1N(CC2CC2)CCCC1(O)CN1CCc2[nH]ncc2C1` (centres undefined): the INHIBITION amounted to 79.1%.
Consider `O=C(N1CCCC1)N1C[C@H]2CCC[C@@]2(COCc2ccccn2)C1`, for which the INHIBITION is reported as 63.8%.
In the case of `N#Cc1ccc(CN2CCCN(C(=O)CCn3cncn3)CC2)cc1` it was -14.3%.
Under `COc1ccc2c(c1)CCN(CCC(=O)NC1CCCCC1)CC2` stands 6.8%; under `CCn1nc(C)cc1C(=O)NCc1noc(C(C)(C)C)n1`, 27.5%.
Under `CC(=O)N1CCC2(CC1)CN(C(=O)c1cccnc1)c1ccc(F)cc12` stands 34.9%.
On to `CCNC(=O)[C@@H]1C[C@@H](NC(=O)c2cccn2C)CN1CCCSC`, for which the INHIBITION is -7.7%.
Turning to `CCOCCN1CCN(Cc2cccc(C(=O)N(C)C)c2)CC1CC` (centres undefined), the INHIBITION is reported as 25.6%.
Consider `CC(C)C(=O)N1CCCc2c(cnn2-c2ccccc2)C1`, for which the INHIBITION is 9.05%.
In the case of `COCCNCc1ccc(OCC(=O)NC(C)(C)C)cc1` it was 51.6%.
In the case of `CCN1CCN(c2ccc(NC(=O)CC(C)C)c(C)c2)CC1` it was 35.7%.
For the molecule `O=C(c1cnc(C2CC2)nc1O)N1CCN(Cc2ccccc2F)CC1`, the INHIBITION was found to be -0.554%.
In the case of `Fc1cccc(OC2CCN(Cc3ncc[nH]3)CC2)c1` it was 40%; in that of `COc1cc2c(c(OC)c1OC)CCN(CCn1cncn1)CC2`, 52.6%.
In the case of `CN(Cc1ccco1)C(=O)CN1CCCC1Cn1cncn1` (centres undefined) it was -4.16%.
